Data taken from PMC7862700, “An all-to-all approach to the identification of sequence-specific readers for epigenetic DNA modifications on cytosine”.

target: T1, ETV3 (Homo sapiens, UniProt P41162-2 1-143); assay: DAPPL (digital affinity profiling via proximity ligation, sequencing); 10 mM Tris-HCl pH 7.5, 50 mM NaCl, 1 mM DTT, 4% glycerol, room temperature, 30 min; GST-TFs on glutathione beads, 16-mer random dsDNA library, 0.1% formaldehyde crosslink after washing; high values mean tight binding; conditions: protein: recombinant; tags: N-terminal GST; dsDNA, one strand shown
T1 sequence: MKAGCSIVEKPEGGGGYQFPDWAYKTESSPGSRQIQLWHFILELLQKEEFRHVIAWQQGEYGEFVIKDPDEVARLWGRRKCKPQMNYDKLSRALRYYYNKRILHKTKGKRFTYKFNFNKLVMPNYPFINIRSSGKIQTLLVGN
Method in brief: (§1)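 Each value of binding signal is a hexamer's read frequency for a factor divided by the same hexamer's frequency in the tag-only sample. Barcoded, bead-captured GST fusions of human transcription factors made in yeast were pooled with that sample and incubated with 200 nmole of a random double-stranded 16-mer DNA library in Tris/NaCl/DTT/glycerol buffer at room temperature for 30 min. Washing, 0.1% formaldehyde crosslinking, proximity ligation, PCR and Illumina NextSeq500 sequencing followed.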

| Sequence | binding signal |
| --- | --- |
| TAGGCA | 1.01 fold enrichment (6-mer frequency, TF over GST control) |
| CGCCAC | 1.02 fold enrichment (6-mer frequency, TF over GST control) |
| CATATG | 1.02 fold enrichment (6-mer frequency, TF over GST control) |
| GCCCTG | 1.04 fold enrichment (6-mer frequency, TF over GST control) |
| AACGCG | 1.1 fold enrichment (6-mer frequency, TF over GST control) |
| CCTAGG | 1.1 fold enrichment (6-mer frequency, TF over GST control) |
| CAGCTC | 1 fold enrichment (6-mer frequency, TF over GST control) |
| GTATGA | 1.02 fold enrichment (6-mer frequency, TF over GST control) |
| GTGTCT | 1.02 fold enrichment (6-mer frequency, TF over GST control) |
| ACGCGC | 1.09 fold enrichment (6-mer frequency, TF over GST control) |
| ACCTGT | 1.13 fold enrichment (6-mer frequency, TF over GST control) |

target: ETV6 (Homo sapiens, UniProt P41212 1-452); assay: as above; conditions: protein: recombinant; tags: N-terminal GST; dsDNA, one strand shown
Method in brief: as §1

Sequence of ETV6 (P41212 whole entry): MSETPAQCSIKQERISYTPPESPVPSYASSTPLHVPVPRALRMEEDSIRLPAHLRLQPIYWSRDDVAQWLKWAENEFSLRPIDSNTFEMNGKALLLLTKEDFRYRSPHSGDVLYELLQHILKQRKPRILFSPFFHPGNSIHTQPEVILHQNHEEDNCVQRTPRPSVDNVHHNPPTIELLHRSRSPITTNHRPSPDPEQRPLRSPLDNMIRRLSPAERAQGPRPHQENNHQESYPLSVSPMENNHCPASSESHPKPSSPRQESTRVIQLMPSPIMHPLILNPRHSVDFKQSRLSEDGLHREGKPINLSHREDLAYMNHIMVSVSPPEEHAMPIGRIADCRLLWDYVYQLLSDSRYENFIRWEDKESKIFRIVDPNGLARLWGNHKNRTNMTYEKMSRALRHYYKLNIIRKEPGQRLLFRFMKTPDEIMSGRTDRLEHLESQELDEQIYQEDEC

| Sequence | binding signal |
| --- | --- |
| CATATG | 1.03 fold enrichment (6-mer frequency, TF over GST control) |
| AACGCG | 1.01 fold enrichment (6-mer frequency, TF over GST control) |
| GCGCCG | 1.05 fold enrichment (6-mer frequency, TF over GST control) |
| GTGGCC | 1.1 fold enrichment (6-mer frequency, TF over GST control) |
